Rows were chosen to be rich in hits. Some 0.9% of all compounds tested hit in one or more screens of this group.
L3MBTL1 inh-1: L3MBTL1 (human) inhibition. Q9Y468. AlphaScreen L3MBTL1–H3K9me1 peptide binding. Potency, µM (series often up to 57.1 µM), inactives show top-dose activity, negative = inhibition, usual class: inhibitors. 230,000 compounds, 0.66% hits; further: potency means the concentration at half of the fitted maximal effect; on the % scale 0 is the no-effect control and ±100 the full control effect; nearly all actives have a fitted effect of over 60% in size
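L3MBTL1 (50 nM) pre-complexed 30 min with biotinylated H3(1-15)K9me1 peptide (75 nM), then compounds added for 30 min at room temperature; AlphaScreen streptavidin donor/nickel chelate acceptor beads (10 ug/mL final) read after 30 min dark incubation.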
Six1-Eya2 inh: Six1/Eya2 interaction inhibition; AID 651725; activity change, % (no concentration beside the values); Q15475+O00167; AlphaScreen GST-Six1/His-Eya2 binding, biochemical; stronger effect = lower value; 360,000 compounds, 0.56% hits; in the data active means activity change below about -65%; inconclusive means mostly about -30% to -63%; further: on the % scale 0 is the no-effect control and ±100 the full control effect
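Compounds are tested against tagged Six1 and Eya2 proteins bridged by glutathione donor and nickel acceptor beads; after a one-hour incubation at 37 °C without light, AlphaScreen emission is recorded.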
Eya2 inh: Eya2 (human) phosphatase inhibition. 330,000 compounds, 0.006% hits. AID 488837. Potency, µM (titrated, usually from 76.9 µM), without a hit: at the highest dose activity, negative = inhibition, usual class: inhibitors. O00167. recombinant Eya2, OMFP fluorescence dephosphorylation (OMFP is methylfluorescein phosphate); further: potency means the concentration at half of the fitted maximal effect; on the % scale 0 is the no-effect control and ±100 the full control effect
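Eya2 (0.2 uM) preincubated 10 min at ambient with compound, then OMFP substrate added at 50 uM; 10 min reaction in 50 mM HEPES pH 7.5, 50 mM NaCl, 5 uM MgCl2, 0.05% BSA, 1 mM DTT. Fluorescence read at Ex 485/Em 525 nm.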
CtBP-E1A blk: inhibitors of CtBP/E1A interaction; AlphaScreen GST-E1A/His-CtBP binding, 1536-well; stronger effect = lower value; 340,000 compounds, 0.49% hits; AID 651724; activity change, % (test concentration not listed); in the data active means activity change below about -65%; inconclusive means mostly about -30% to -63%; further: on the % scale 0 is the no-effect control and ±100 the full control effect
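In 5 uL wells, 23 nL compound meets equimolar GST-E1A and His-CtBP (5X stock 125 nM each) for 2 h, 37 °C. Beads (5X, 50 ug/mL) then 1 h, 37 °C, dark.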
B2AR arrestin: beta2AR (human) beta-arrestin recruitment activity. beta-arrestin recruitment to beta2AR, cell-based reporter. Potency, µM (series often up to 46.1 µM), inactives show top-dose activation, most hits filed as activators. 330,000 compounds, 0.02% hits. AID 492947;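 further: potency means the concentration at half of the fitted maximal effect; 0% = DMSO controls and full agonism = EC100 isoproterenol or metaproterenol; nearly all actives have a fitted effect of over 65% in size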
L3MBTL1 inh-2: blocks human L3MBTL1 methyl-lysine binding | L3MBTL1 methyl-lysine binding inhibition, biochemical qHTS | Potency, µM, most hits filed as inhibitors | 500 compounds, 91% hits | shares compounds with L3MBTL1 inh-1; further: potency means the concentration at half of the fitted maximal effect; nearly all actives have a fitted effect of over 70% in size
AlphaScreen ctr2: AlphaScreen signal inhibition, L3MBTL1 hit counter-screen. shares compounds with L3MBTL1 inh-1. AlphaScreen counterscreen, signal inhibition. Potency, µM (titrated, usually from 57.1 µM), for the others: top-dose activity change, negative = inhibition, actives largely listed as inhibitors. 500 tested, under 10 active; further: potency means the concentration at half of the fitted maximal effect; 0% is about no effect
The depositor's hits bear a star; ? = inconclusive; . = no result shown. Unless noted, the call rests on the fitted dose curve; in most records, active means well fitted curve in the direction sought with a large enough effect; inconclusive means small, poorly fitted or top-dose-only effect, or another doubt; inactive means no such curve, though single readings can be large; an effect the other way counts as inactive or inconclusive.

SMILES	L3MBTL1 inh-1	Six1-Eya2 inh	Eya2 inh	CtBP-E1A blk	B2AR arrestin	L3MBTL1 inh-2	AlphaScreen ctr2
Cc1cc(C=C2C(=O)NC(=S)NC2=O)c(C)n1-c1ccc2c(c1)OCO2	22µM*	1	-33%	-18	0%	21*	-11%
O=c1[nH]c(=O)n(Cc2ccco2)c(O)c1C=NCc1ccco1	?	-1	0%	-1	1%	.	.
CC(Cc1ccc(OCC(=O)O)cc1)NCC(O)c1cccc(Cl)c1 (stereo not given)	.	.	0%	.	.	.	.
C=CCN1C(=O)NC(=O)/C(=C/c2ccoc2)C1=O	22µM*	-4	22%	15	-2%	17*	-1%
Cc1ccc(-c2nn(C)c(=O)c3ccccc23)cc1CNC(=O)/C=C/c1ccccc1	32%	-4	-8%	-6	-1%	.	.
CCOc1ccccc1OCCCCN1CCCC1	28µM*	-2	-12%	5	0%	?	?

Assay outcomes from PubChem BioAssay.
